Screening data deposited in PubChem BioAssay by National Center for Advancing Translational Sciences (NCATS).
Shown are actives, neighbours in structure and some others; about 3.2% of the full set was active somewhere.
pS6 MEF inh: inhibitors of mTORC1 signaling in Tsc2-/- p53-/- MEF cells; Tsc2-/- p53-/- MEF, phospho-rpS6 immunofluorescence/PI, 24 h; Potency, µM (series often up to 38.3 µM), without a hit: top-dose activity change, negative = inhibition, actives largely listed as inhibitors; actives 0.78% (n = 44,000); AID 493208;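 note: potency is the fitted concentration of half-maximal effect; plate controls were DMSO for no effect and rapamycin for full effect; nearly all actives have a fitted effect of over 50% in size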
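Immunofluorescence of rpS6 phosphorylation in Tsc2-/-, p53-/- MEFs after 24 h compound exposure, normalized to propidium iodide signal. Activity is expressed as % positive cells, thresholded with 7.5 nM rapamycin.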
PMP22 txn: modulators of PMP22 gene transcription in S16 Schwann cells; S16 Pmp22-F2sN Schwann cells, FLuc/NLuc coincidence luminescence, 24 h; Potency, µM (doses to about 57.5 µM), without a hit: at the top dose activity change, negative = inhibition, actives largely listed as inhibitors; actives 2% (n = 43,000); AID 1508649; active = clear falling dose curves in both reporters; inconclusive = both reporters move, but less clearly or upward; inactive = either reporter flat; the % is the NLuc reporter signal; note: potency is the fitted concentration of half-maximal effect; % is set by controls: 0 for no effect and ±100 for the full control effect
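Luminescent read-out of sequential FLuc and NLuc signals from a reporter embedded in the Pmp22 3' UTR of S16 Schwann cells, taken after 24 h compound exposure at 37C; compounds reducing both signals score as inhibitors of expression.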
p53null 32C tox: selectivity test: cytotoxicity in p53 null cells, permissive temperature | H1299-neo p53 null cells, ATP luminescence, 24 h, 32C | Potency, µM (doses to about 46.1 µM), without a hit: top-dose activity change, negative = cytotoxicity, actives largely listed as cytotoxic | actives 0.62% (n = 55,000) | AID 903;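 note: potency is the fitted concentration of half-maximal effect; 0% = DMSO only and -100% = full killing by 100 µM tamoxifen; nearly all actives have a fitted effect of over 55% in size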
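Overnight 37C seeding (600 cells/well) of H1299-neo preceded a 24 hr, 32C exposure to compounds up to 46 uM. ATP levels, read by luminescence after 20 min at RT, indicated surviving cells.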
p53null 39C kill: selectivity test: cytotoxicity in p53 null cells, nonpermissive temperature | H1299 p53-null (neo) cells, 39C, ATPlite viability, 24 h | Potency, µM (highest dose often 46.1 µM), inactives show top-dose activity, negative = cell killing, hits mostly cytotoxic | actives 0.97% (n = 55,000) | AID 904;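 note: potency is the fitted concentration of half-maximal effect; 0% = DMSO only and -100% = full killing by 100 µM tamoxifen; nearly all actives have a fitted effect of over 50% in size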
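Temperature-shift cytotoxicity format: compound titrations on p53-null or A138V-expressing H1299 cells held 24 hr at 39C, cell ATP then measured, AC50 from Hill model.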
S16 viability: S16 Schwann cell cytotoxicity; S16 Pmp22-F2sN Schwann cells (luciferase reporters placed in the Pmp22 gene) viability, CellTiter-Glo, 24 h; Potency, µM (highest dose often 57.5 µM), for the others: at the highest dose activity change, negative = cytotoxicity, usual class: cytotoxic; actives 0.48% (n = 43,000); AID 1508642; note: potency is the fitted concentration of half-maximal effect; % is set by controls: 0 for no effect and ±100 for the full control effect; nearly all actives have a fitted effect of over 65% in size
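CellTiter-Glo counter-screen, qHTS, 1536-well. Cells: S16(c9) Pmp22-F2sN, 500-1,000/well in DMEM + 10% FBS. Cpd 23 nL pin transfer, 24 h, 37C/5% CO2. Read: luminescence, CCD imager.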
NLuc saturating: counter-screen for PMP22 expression modulators: NanoLuc inhibition, saturating substrate | Secreted NLuc enzyme (filtered S16 cell medium), Nano-Glo luminescence | Potency, µM (top dose mostly 57.5 µM), without a hit: at the top dose activity change, negative = inhibition, usual class: inhibitors | AID 1508638 | actives 4% (n = 690) | shares compounds with PMP22 txn; note: potency is the fitted concentration of half-maximal effect; % is set by controls: 0 for no effect and ±100 for the full control effect
NLuc Km ctr: inhibits NanoLuc under Km conditions, PMP22 counter-screen. shares compounds with PMP22 txn. secreted NLuc enzyme, coelenterazine luminescence, Km conditions. Potency, µM (doses to about 57.5 µM), for inactives: top-dose activity change, negative = inhibition, actives largely listed as inhibitors. actives 5% (n = 690); note: potency is the fitted concentration of half-maximal effect; % is set by controls: 0 for no effect and ±100 for the full control effect
FLuc counter: firefly luciferase enzyme inhibition artifact for PMP22 screen; shares compounds with PMP22 txn; purified P. pyralis FLuc, luminescence, 10 min; Potency, µM (titrated, usually from 57.5 µM), inactives show at the highest dose activity, negative = inhibition, hits mostly inhibitors; 690 tested, under 10 active; AID 1508640; note: % of control where 0% means no effect
Target sequence (P08659 whole entry, looked up): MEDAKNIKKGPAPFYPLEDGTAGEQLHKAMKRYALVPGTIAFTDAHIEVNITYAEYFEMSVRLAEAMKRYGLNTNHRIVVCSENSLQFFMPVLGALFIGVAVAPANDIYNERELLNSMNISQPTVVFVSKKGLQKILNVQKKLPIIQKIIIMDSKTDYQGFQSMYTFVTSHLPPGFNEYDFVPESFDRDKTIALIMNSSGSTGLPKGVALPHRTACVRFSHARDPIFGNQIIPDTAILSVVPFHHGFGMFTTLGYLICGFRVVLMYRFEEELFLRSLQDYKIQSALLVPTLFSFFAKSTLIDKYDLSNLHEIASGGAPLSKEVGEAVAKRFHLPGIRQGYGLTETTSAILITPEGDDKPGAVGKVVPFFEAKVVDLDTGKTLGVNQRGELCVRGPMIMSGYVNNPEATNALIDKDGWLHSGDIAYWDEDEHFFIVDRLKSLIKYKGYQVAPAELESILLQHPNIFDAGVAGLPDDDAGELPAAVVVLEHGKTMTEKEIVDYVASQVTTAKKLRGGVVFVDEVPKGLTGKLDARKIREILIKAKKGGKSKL
S16 viab conf: S16 Schwann cell cytotoxicity, confirmatory. shares compounds with PMP22 txn. S16 Schwann cells viability, CellTiter-Glo ATP luminescence, 24 h. Potency, µM (doses to about 57.5 µM), without a hit: top-dose activity change, negative = viability loss, hits mostly cytotoxic. actives 7% (n = 690); note: potency is the fitted concentration of half-maximal effect; % is set by controls: 0 for no effect and ±100 for the full control effect
PMP22 txn conf: PMP22 transcription modulation, confirmatory. Potency, µM (highest dose often 57.5 µM), inactives show at the highest dose activity change, negative = inhibition, hits mostly inhibitors. S16 Schwann cells Pmp22-F2sN, dual luciferase, 24 h. AID 1508646. actives 22% (n = 690). shares compounds with PMP22 txn; active = clear falling dose curves in both reporters; inconclusive = both reporters move, but less clearly or upward; inactive = either reporter flat; the % is the FLuc reporter signal; note: potency is the fitted concentration of half-maximal effect
PMP22 HiBiT cnf: rat PMP22 protein level modulation, confirmatory. shares compounds with PMP22 txn. 95 tested, under 10 active. AID 1508647. S16 Schwann cells Pmp22-HiBiT, luminescence, 48 h. Potency, µM (series often up to 27.9 µM), inactives show at the highest dose activity change, negative = inhibition, usual class: inhibitors
The depositor's hits bear a star; ? = inconclusive; . = no result shown; [ ] = remark or other dose. Unless noted, calls come from the whole dose curve; as a rule, active = well fitted curve in the direction sought with a large enough effect; inconclusive = small, poorly fitted or top-dose-only effect, or another doubt; inactive = no such curve, though single readings can be large; an effect the other way counts as inactive or inconclusive.

SMILES	pS6 MEF inh	PMP22 txn	p53null 32C tox	p53null 39C kill	S16 viability	NLuc saturating	NLuc Km ctr	FLuc counter	S16 viab conf	PMP22 txn conf	others
COc1ccc(-c2cc(C(=O)Nc3cccc(C(C)=O)c3)no2)cc1OC	5%	.	5%	-9%	.	.	.	.	.	.
CCC(=O)Nc1ccccc1-c1nc2ccccc2n(C(C)C(=O)Nc2ccc(OC)cc2)c1=O (configuration not stated)	-11%	12%	-5%	5%	1%	.	.	.	.	.
CC(=O)c1ccc(N2CCN(C(=O)C3CCN(S(=O)(=O)c4c(C)noc4/C=C/c4ccc(C)cc4)CC3)CC2)cc1	0%	?	-2%	8%	-8%	-4%	12%	-7%	-9%	-13%
Clc1cccc(N2CCN(c3ncnc4c3nc3n4CCCC3)CC2)c1	-21%	?	-11%	-38%	?	.	.	.	.	.
COc1ccc(OC)c(CNC(=O)c2c(C)oc3ncn(CC(C)C)c(=O)c23)c1	1%	10µM*	5%	-8%	?	?	?	3%	-16%	?
Cc1cn2c(=O)cc(COC(=O)c3ccc(NC(=O)c4ccc(C(C)(C)C)cc4)cc3)nc2s1	0%	4%	?	?	-3%	.	.	.	.	.
COc1ccc(-c2noc(CSc3nnc(-c4ccncc4)n3-c3ccc(C)cc3)n2)cc1	-4%	8.9µM*	0%	15%	-23%	?	?	-12%	-24%	3.7µM*	PMP22 HiBiT cnf=?
CC(=O)c1ccc(N2CCN(C(=O)C3CCN(S(=O)(=O)c4cccc5nonc45)CC3)CC2)cc1	0%	5%	0%	-2%	3%	.	.	.	.	.
CCN(CC)S(=O)(=O)c1ccc2c(c1)N(CC(=O)NCCCN1CCN(c3cc(Cl)ccc3C)CC1)C(=O)CO2	?	20µM*	?	?	?	-3%	-1%	-1%	?	?
CC(C)c1ccc(NC(=O)CSC2=Nc3ccccc3C3=NC(CC(=O)NCCc4ccccc4)C(=O)N23)cc1 (configuration not stated)	-7%	?	28%	39%	-4%	.	.	.	.	.
CCc1ccc(-c2cc(C)no2)cc1S(=O)(=O)NCc1ccc(OC)cc1	?	6µM*	-19%	?	2%	?	?	-18%	-11%	?
CCc1nn(Cc2cccc(F)c2)c(=O)c2cc3cc(C)ccc3n12	-5%	?	8%	-20%	-16%	.	.	.	.	.
COc1ccccc1NC(=O)CSc1nc2nccnc2c(=O)n1CCc1c[nH]c2ccccc12	1%	13µM*	-3%	0%	-16%	?	?	-15%	7%	?
